Assay [1] concerns the target Sphingosine kinase 1 (Homo sapiens) (UniProt Q9NYA1). The note with it: at 1 µM.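 Further: mean SPHK1 inhibition value reported from the GSK PKIS kinase panel screen.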
In assay [2] the target is T1, Sphingosine kinase 2 (Homo sapiens) (UniProt Q9NRA0).
T1 sequence (whole entry): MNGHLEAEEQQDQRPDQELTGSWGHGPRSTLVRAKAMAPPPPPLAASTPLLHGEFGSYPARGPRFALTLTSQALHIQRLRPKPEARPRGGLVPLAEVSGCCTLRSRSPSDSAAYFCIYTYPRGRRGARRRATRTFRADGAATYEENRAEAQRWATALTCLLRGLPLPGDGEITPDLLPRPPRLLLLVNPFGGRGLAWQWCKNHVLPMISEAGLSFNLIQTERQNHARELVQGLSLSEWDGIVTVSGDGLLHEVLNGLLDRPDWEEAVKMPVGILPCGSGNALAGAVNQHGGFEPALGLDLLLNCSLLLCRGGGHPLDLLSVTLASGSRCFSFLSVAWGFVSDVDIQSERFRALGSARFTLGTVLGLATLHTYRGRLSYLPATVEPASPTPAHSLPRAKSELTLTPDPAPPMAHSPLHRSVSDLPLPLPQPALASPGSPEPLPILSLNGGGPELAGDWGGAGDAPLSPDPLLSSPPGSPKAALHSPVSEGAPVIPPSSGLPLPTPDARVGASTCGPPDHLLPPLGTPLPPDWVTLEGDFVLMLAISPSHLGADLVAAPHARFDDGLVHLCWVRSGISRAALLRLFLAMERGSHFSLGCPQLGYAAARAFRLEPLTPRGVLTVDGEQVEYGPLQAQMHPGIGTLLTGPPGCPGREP
The note with it: at 0.1 µM.

Assay [3] deals with T1, Sphingosine kinase 2 (Homo sapiens). Particulars: at 1 µM.
Assay [4] deals with Casein kinase II subunit alpha (Homo sapiens) (UniProt P68400). The note with it: at 0.1 µM.
For assay [5] the target is unchanged. Particulars: at 1 µM.
For assay [6], the target named is T2, Inhibitor of nuclear factor kappa-B kinase subunit alpha (Homo sapiens) (UniProt O15111).
T2 sequence (whole entry): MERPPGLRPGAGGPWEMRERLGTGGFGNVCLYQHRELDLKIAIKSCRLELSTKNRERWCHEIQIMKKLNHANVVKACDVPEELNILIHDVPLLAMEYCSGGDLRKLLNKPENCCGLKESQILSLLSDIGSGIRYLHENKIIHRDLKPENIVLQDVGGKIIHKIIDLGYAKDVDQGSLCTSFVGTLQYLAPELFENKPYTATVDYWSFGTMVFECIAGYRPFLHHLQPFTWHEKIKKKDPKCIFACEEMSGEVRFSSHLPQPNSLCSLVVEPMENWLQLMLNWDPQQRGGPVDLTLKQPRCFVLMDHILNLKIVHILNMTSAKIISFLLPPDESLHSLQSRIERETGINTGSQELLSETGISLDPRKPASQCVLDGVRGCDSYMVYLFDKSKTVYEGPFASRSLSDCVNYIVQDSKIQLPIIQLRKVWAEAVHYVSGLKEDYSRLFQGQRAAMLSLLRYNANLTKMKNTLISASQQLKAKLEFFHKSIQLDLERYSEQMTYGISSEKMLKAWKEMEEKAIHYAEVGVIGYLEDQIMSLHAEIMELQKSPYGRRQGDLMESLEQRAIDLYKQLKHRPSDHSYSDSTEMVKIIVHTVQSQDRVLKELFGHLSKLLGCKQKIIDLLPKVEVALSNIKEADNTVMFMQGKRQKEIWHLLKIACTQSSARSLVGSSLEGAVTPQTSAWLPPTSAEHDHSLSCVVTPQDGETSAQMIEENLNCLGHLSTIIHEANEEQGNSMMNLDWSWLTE
The note with it: at 0.1 µM.

The target in assay [7] is T2, Inhibitor of nuclear factor kappa-B kinase subunit alpha (Homo sapiens). Particulars: at 1 µM.
The target of assay [8] is T3, Inhibitor of nuclear factor kappa-B kinase subunit beta (Homo sapiens) (UniProt O14920).
T3 sequence (whole entry): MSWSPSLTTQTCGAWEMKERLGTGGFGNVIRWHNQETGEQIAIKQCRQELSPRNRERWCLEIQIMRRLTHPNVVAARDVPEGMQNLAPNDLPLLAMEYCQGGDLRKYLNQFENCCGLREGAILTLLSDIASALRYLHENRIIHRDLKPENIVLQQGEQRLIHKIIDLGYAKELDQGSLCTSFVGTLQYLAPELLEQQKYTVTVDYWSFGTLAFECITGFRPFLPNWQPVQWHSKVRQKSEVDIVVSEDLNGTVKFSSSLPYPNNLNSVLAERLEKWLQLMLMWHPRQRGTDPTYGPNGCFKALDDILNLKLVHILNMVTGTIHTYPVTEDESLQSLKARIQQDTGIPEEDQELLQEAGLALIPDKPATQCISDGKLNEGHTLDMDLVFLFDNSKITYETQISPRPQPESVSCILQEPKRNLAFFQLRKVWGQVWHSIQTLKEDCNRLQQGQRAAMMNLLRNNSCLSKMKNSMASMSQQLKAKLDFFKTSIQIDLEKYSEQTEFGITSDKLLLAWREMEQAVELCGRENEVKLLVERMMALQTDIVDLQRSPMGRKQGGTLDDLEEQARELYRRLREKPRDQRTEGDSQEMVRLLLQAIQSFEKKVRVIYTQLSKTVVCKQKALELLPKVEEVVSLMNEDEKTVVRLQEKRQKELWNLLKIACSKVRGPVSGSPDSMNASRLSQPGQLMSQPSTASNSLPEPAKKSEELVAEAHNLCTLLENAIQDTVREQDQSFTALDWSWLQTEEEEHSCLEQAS
Particulars: at 0.1 µM.

For assay [9], the target named is T3, Inhibitor of nuclear factor kappa-B kinase subunit beta (Homo sapiens). Particulars: at 1 µM.
For assay [10], the target named is T4, Inhibitor of nuclear factor kappa-B kinase subunit epsilon (Homo sapiens) (UniProt Q14164).
T4 sequence (whole entry): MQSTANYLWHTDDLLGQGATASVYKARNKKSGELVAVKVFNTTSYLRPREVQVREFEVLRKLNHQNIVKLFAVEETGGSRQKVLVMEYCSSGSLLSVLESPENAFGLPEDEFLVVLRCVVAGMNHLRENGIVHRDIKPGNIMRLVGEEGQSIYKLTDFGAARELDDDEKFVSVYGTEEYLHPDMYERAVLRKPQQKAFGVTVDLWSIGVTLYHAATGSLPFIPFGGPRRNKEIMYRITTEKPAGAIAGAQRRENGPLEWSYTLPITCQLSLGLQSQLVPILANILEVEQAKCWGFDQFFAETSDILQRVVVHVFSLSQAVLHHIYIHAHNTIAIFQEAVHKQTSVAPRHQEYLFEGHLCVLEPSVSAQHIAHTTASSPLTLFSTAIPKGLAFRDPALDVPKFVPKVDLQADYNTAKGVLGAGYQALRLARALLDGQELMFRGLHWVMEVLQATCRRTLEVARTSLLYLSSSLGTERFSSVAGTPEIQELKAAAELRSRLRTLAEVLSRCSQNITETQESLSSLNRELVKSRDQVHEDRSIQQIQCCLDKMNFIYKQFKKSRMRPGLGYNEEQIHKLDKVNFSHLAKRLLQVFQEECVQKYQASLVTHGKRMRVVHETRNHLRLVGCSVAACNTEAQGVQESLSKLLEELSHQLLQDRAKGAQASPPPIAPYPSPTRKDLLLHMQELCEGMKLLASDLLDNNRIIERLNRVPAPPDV
The note with it: at 0.1 µM.

Assay [11] deals with T4, Inhibitor of nuclear factor kappa-B kinase subunit epsilon (Homo sapiens). The note with it: at 1 µM.
The target in assay [12] is T5, Serine/threonine-protein kinase Nek1 (Homo sapiens) (UniProt Q96PY6).
T5 sequence (whole entry): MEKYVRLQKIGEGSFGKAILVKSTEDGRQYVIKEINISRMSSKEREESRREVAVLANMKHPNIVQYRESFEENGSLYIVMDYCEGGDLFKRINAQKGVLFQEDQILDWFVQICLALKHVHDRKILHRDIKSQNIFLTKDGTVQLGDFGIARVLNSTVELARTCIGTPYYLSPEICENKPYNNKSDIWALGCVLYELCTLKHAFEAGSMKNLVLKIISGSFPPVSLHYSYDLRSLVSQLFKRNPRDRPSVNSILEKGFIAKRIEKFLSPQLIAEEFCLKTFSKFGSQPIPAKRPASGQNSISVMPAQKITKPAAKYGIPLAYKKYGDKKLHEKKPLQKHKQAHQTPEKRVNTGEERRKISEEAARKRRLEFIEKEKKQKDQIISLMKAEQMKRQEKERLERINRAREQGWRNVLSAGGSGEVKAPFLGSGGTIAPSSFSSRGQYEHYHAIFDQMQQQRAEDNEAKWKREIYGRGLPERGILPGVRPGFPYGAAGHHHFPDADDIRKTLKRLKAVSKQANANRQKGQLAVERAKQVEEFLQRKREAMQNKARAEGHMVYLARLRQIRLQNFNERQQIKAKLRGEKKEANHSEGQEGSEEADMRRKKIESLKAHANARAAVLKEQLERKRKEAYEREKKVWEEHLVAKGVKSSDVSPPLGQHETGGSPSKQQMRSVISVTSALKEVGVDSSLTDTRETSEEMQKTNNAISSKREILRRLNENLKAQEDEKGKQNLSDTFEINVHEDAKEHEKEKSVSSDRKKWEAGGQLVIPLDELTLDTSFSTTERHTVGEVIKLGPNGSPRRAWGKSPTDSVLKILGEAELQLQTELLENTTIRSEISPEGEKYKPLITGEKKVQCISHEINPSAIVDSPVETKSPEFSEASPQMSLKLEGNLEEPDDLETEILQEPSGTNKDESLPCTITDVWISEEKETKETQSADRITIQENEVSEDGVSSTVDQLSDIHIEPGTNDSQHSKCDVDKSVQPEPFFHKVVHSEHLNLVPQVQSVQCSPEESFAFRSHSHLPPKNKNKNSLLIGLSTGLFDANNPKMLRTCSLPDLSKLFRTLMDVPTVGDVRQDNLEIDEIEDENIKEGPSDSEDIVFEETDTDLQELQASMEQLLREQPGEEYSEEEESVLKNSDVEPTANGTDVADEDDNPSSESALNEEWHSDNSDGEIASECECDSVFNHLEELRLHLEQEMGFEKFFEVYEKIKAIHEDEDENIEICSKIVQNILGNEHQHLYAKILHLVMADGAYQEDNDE
The note with it: at 0.1 µM.

The target of assay [13] is T5, Serine/threonine-protein kinase Nek1 (Homo sapiens). Particulars: at 1 µM.
The target of assay [14] is T6, Serine/threonine-protein kinase Nek2 (Homo sapiens) (UniProt P51955).
T6 sequence (whole entry): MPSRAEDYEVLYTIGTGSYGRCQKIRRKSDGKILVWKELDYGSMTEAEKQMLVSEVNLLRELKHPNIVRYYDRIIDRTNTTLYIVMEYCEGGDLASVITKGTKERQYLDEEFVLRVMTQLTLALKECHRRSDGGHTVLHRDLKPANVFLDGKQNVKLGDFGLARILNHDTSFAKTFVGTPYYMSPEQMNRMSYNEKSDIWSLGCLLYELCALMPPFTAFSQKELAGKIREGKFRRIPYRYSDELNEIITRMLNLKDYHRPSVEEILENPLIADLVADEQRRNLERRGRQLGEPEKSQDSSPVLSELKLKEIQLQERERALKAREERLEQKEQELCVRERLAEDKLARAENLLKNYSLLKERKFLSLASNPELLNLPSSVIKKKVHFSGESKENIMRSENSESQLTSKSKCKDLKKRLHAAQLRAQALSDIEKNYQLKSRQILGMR
Particulars: at 0.1 µM.

Assay [15] has as its target T6, Serine/threonine-protein kinase Nek2 (Homo sapiens). The note with it: at 1 µM.
The target of assay [16] is Serine/threonine-protein kinase Nek6 (Homo sapiens) (UniProt Q9HC98). Particulars: at 0.1 µM.
The target is the same in assay [17]. The note with it: at 1 µM.
Assay [18] addresses Serine/threonine-protein kinase Nek7 (Homo sapiens) (UniProt Q8TDX7). Particulars: at 0.1 µM.
For assay [19] the target is unchanged. The note with it: at 1 µM.
Assay [20] deals with T7, Serine/threonine-protein kinase Nek9 (Homo sapiens) (UniProt Q8TD19).
T7 sequence (whole entry): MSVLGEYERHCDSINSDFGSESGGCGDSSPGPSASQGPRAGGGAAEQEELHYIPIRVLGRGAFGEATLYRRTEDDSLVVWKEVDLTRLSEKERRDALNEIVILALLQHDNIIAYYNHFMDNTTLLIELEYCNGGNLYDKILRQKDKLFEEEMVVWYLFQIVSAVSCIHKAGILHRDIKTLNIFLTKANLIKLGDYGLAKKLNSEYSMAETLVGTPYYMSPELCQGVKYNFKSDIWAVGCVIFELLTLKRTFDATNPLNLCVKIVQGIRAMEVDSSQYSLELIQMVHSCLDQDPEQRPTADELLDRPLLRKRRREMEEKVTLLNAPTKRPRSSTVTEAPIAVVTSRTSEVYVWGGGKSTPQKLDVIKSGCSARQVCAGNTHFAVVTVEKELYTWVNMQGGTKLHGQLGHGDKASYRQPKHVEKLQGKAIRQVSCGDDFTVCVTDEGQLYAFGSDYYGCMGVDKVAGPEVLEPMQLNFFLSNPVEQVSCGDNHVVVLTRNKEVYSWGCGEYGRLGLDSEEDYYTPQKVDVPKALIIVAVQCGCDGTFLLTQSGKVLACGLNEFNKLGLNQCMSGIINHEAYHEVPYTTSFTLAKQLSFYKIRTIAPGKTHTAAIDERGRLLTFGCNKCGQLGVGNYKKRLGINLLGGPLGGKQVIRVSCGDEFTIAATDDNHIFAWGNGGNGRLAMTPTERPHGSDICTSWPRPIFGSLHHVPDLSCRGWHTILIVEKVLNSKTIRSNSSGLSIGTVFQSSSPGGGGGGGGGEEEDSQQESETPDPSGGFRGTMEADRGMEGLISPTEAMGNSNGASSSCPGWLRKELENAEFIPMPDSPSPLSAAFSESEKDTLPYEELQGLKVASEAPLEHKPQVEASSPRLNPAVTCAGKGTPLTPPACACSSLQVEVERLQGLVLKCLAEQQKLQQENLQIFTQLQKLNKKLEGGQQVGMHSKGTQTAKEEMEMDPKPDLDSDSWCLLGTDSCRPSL
Particulars: at 0.1 µM.

Structures are written as SMILES.

As usually defined, the inhibition is the relative decrease from the control value, in per cent.

Chain of Serine/threonine-protein kinase Nek6 (Homo sapiens) (Q9HC98 whole entry): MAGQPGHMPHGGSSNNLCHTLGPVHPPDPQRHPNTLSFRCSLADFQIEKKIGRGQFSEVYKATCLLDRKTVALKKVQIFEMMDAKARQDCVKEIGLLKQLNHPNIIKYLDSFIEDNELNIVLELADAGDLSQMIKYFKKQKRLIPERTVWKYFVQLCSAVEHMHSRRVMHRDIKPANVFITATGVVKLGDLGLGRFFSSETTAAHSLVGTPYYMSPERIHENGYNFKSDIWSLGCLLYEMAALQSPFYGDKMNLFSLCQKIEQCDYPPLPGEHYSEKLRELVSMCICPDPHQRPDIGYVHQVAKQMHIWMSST
Chain of Casein kinase II subunit alpha (Homo sapiens) (P68400 whole entry, looked up): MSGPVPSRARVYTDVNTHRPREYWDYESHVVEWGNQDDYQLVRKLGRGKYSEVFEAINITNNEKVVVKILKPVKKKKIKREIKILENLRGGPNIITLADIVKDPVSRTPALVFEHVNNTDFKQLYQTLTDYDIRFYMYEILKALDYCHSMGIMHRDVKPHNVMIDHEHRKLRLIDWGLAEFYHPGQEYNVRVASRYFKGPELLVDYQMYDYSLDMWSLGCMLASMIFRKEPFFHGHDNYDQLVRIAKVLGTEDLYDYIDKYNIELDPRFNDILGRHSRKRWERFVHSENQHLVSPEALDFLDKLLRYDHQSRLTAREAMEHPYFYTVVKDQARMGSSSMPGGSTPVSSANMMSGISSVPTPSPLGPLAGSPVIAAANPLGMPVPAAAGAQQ
Chain of Serine/threonine-protein kinase Nek7 (Homo sapiens) (Q8TDX7 whole entry, looked up): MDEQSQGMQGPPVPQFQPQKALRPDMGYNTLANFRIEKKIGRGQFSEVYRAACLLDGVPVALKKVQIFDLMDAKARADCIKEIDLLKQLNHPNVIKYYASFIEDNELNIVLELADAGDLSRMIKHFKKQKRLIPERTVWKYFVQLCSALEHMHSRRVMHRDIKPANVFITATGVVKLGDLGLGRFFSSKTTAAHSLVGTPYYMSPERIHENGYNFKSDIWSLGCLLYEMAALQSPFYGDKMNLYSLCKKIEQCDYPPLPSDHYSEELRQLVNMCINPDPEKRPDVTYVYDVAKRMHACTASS
Chain of Sphingosine kinase 1 (Homo sapiens) (Q9NYA1 whole entry): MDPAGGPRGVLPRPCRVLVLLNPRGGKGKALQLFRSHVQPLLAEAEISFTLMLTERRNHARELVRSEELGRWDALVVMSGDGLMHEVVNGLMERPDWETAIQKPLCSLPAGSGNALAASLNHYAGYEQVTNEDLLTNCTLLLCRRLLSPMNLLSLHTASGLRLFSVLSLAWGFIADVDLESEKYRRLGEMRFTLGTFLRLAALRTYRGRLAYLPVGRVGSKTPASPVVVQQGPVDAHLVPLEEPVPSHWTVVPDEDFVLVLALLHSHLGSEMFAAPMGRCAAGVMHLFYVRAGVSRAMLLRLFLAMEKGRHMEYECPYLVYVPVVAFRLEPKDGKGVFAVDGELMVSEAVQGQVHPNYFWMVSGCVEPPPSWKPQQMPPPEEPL

For the molecule `NC(=O)c1sc(-n2cnc3cc(C(F)(F)F)ccc32)cc1OCc1ccccc1Br`, the inhibition in assay [1] is 0.07%; in assay [2], -0.95%; in [3] it was 0%; in assay [4], -1.01%; in assay [5] it was 2.21%; in assay [6], 2.77%. The inhibition was 2.85% in assay [7]; 3.87% in assay [8]; 2.52% in assay [9]; 3.08% in assay [10]; 3.62% in assay [11]; 1.03% in [12]. Also, the inhibition was 1.9% in assay [13]; 2.62% in [14]; 3.63% in assay [15]; -1.58% in assay [16]; -0.03% in [17]; -3.9% in assay [18]. For the same molecule, the figures for the inhibition in [19] and in assay [20] were 3.69% and 8.36%, respectively.

Values taken from ChEMBL document CHEMBL1961873, “Compounds: GSK PKIS; Assays: Nanosyn kinase panel” (2012).
